The source of these data is ChEMBL document CHEMBL1961873, “Compounds: GSK PKIS; Assays: Nanosyn kinase panel” (2012).

For test [1], the target named is Tyrosine-protein kinase Fer (Homo sapiens) (UniProt P16591). The conditions noted are these: at 1 µM.
Test [2] concerns the target Tyrosine-protein kinase Fes/Fps (Homo sapiens) (UniProt P07332). As to conditions: at 0.1 µM.
Test [3] has the same target. As to conditions: at 1 µM.
Test [4] deals with Fibroblast growth factor receptor 1 (Homo sapiens) (UniProt P11362). The conditions noted are these: at 0.1 µM.
The target is the same in test [5]. The conditions noted are these: at 1 µM.
Test [6] concerns the target Fibroblast growth factor receptor 2 (Homo sapiens) (UniProt P21802). The conditions noted are these: at 0.1 µM.
The target is the same in test [7]. As to conditions: at 1 µM.
Test [8] deals with Fibroblast growth factor receptor 3 (Homo sapiens) (UniProt P22607). The conditions noted are these: at 1 µM.
Fibroblast growth factor receptor 3 (Homo sapiens), sequence (P22607 23-806 limits assumed): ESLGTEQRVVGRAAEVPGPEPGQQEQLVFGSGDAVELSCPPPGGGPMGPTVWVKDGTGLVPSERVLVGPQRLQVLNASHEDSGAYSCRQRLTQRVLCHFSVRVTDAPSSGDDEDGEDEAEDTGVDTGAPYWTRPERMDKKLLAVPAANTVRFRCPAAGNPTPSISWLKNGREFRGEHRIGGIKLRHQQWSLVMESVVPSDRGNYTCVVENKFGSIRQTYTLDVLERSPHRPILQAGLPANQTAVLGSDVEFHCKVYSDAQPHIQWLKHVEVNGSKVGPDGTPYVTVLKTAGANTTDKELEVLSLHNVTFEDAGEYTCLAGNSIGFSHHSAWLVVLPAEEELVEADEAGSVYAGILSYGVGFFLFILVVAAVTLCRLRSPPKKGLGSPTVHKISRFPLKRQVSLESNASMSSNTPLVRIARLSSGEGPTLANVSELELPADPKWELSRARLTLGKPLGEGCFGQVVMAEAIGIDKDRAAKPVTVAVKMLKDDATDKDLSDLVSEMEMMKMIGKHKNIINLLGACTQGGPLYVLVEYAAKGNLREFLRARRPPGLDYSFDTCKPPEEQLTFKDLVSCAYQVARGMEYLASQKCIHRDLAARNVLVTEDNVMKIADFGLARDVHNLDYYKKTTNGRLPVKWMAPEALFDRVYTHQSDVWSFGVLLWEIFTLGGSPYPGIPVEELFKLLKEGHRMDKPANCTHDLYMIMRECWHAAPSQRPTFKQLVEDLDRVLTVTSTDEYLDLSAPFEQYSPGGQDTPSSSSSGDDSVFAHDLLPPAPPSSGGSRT
The target in test [9] is Fibroblast growth factor receptor 4 (Homo sapiens) (UniProt P22455). As to conditions: at 0.1 µM.
Fibroblast growth factor receptor 4 (Homo sapiens), sequence (P22455 22-802 limits assumed): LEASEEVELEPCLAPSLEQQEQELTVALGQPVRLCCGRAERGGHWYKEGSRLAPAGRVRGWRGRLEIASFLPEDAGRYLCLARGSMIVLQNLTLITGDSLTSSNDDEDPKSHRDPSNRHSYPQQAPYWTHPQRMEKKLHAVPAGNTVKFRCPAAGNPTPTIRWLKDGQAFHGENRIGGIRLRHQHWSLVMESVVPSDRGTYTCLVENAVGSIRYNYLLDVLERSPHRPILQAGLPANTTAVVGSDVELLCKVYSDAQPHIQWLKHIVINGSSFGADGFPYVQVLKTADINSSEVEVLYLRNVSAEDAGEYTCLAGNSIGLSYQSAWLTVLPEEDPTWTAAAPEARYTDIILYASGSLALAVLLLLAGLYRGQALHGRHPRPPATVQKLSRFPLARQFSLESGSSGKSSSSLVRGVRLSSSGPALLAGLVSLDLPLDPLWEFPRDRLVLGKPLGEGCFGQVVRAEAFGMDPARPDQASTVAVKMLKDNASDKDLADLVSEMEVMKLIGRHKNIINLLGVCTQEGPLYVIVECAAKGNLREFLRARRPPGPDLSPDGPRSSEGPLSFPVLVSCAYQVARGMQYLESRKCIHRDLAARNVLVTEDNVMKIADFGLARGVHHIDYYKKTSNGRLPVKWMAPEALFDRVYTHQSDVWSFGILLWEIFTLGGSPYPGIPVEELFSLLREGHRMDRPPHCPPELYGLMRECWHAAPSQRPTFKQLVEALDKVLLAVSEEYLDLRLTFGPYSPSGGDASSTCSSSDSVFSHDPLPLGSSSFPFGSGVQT
Test [10] shares this target. The conditions noted are these: at 1 µM.
Test [11] has as its target Tyrosine-protein kinase Fgr (Homo sapiens) (UniProt P09769). As to conditions: at 0.1 µM.
Test [12] shares this target. The conditions noted are these: at 1 µM.
Test [13] concerns the target Vascular endothelial growth factor receptor 1 (Homo sapiens) (UniProt P17948). The conditions noted are these: at 0.1 µM.
Test [14] has the same target. The conditions noted are these: at 1 µM.
Test [15] deals with Receptor-type tyrosine-protein kinase FLT3 (Homo sapiens) (UniProt P36888). The conditions noted are these: at 0.1 µM.
Test [16] has the same target. The conditions noted are these: at 1 µM.
For test [17], the system named is T1, Receptor-type tyrosine-protein kinase FLT3 (Homo sapiens), P36888 [D835Y].
T1 sequence (whole entry): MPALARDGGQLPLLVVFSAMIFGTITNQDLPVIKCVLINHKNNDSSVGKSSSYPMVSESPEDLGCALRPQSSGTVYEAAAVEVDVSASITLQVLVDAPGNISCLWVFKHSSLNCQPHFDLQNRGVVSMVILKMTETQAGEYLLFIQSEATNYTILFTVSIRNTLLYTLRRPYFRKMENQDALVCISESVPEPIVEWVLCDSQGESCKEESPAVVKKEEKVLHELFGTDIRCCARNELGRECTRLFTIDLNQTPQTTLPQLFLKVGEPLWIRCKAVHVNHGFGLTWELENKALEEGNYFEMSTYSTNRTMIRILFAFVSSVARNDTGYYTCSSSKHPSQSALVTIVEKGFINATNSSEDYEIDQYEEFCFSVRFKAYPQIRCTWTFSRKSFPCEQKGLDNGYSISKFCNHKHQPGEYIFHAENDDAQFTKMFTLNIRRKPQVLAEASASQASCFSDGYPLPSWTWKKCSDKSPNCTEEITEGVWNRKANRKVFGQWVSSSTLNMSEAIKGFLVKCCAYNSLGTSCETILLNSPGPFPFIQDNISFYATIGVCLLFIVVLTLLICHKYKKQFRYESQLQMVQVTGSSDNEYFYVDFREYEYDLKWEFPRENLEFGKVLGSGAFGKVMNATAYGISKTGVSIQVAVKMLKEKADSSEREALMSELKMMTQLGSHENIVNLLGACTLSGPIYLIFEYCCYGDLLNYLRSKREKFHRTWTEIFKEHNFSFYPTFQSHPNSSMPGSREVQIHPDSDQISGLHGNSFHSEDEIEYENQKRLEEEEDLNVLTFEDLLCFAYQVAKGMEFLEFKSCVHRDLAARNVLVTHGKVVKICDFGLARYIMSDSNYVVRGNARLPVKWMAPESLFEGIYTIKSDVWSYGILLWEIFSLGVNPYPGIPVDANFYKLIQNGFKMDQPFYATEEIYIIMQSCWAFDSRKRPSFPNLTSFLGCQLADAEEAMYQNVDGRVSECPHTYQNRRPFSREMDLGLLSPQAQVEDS
As to conditions: at 0.1 µM.

Test [18] concerns the target Non-receptor tyrosine-protein kinase TYK2 (Homo sapiens) (UniProt P29597). The conditions noted are these: at 1 µM.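 Note: values are mean percent inhibition of TYK2 kinase.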
Test [19] has as its target T2, Tyrosine-protein kinase receptor TYRO3 (Homo sapiens) (UniProt Q06418).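 Note: reported percentages are averaged inhibition values of TYRO3 kinase activity.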
T2 sequence (whole entry): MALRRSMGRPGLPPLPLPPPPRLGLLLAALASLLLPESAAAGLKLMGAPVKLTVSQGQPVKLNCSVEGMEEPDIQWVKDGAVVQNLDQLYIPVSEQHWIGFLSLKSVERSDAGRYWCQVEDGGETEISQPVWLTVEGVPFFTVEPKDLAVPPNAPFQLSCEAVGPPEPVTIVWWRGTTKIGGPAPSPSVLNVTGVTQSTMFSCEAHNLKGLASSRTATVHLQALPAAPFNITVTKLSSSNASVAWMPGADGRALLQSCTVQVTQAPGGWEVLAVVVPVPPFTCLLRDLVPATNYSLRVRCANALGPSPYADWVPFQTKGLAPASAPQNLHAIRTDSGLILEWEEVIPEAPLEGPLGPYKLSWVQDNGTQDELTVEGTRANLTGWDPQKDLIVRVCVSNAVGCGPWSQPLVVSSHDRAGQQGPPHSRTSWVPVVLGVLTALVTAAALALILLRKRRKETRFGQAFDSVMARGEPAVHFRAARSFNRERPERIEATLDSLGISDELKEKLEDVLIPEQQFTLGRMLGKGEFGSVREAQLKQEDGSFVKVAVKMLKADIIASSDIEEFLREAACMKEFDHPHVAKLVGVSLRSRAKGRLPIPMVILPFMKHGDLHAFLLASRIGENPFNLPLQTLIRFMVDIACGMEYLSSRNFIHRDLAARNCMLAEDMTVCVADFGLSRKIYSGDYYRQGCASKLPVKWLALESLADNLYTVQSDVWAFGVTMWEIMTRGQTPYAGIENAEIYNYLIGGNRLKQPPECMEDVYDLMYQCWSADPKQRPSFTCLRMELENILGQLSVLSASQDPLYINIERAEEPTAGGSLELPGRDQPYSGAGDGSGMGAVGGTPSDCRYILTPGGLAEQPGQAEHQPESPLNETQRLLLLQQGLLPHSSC
As to conditions: at 0.1 µM.

The target in test [20] is Fibroblast growth factor receptor 3 (Homo sapiens) (UniProt P22607). As to conditions: at 0.1 µM.

Tyrosine-protein kinase Fgr (Homo sapiens), sequence (P09769 2-529 limits assumed): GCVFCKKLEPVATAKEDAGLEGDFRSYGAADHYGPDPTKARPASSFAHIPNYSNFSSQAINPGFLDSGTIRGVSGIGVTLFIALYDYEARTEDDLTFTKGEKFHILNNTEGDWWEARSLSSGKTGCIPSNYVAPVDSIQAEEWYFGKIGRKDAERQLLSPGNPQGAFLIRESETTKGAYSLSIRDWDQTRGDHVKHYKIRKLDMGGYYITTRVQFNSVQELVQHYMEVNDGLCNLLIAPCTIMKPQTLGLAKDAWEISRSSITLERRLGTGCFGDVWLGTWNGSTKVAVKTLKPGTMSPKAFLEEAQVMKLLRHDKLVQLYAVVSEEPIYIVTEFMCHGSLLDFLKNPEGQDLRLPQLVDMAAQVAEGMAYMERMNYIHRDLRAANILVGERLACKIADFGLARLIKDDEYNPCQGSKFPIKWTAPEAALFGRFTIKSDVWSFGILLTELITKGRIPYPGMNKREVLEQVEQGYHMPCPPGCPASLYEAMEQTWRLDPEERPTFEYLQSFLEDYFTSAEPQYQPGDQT
Tyrosine-protein kinase Fer (Homo sapiens), sequence (P16591 whole entry, looked up): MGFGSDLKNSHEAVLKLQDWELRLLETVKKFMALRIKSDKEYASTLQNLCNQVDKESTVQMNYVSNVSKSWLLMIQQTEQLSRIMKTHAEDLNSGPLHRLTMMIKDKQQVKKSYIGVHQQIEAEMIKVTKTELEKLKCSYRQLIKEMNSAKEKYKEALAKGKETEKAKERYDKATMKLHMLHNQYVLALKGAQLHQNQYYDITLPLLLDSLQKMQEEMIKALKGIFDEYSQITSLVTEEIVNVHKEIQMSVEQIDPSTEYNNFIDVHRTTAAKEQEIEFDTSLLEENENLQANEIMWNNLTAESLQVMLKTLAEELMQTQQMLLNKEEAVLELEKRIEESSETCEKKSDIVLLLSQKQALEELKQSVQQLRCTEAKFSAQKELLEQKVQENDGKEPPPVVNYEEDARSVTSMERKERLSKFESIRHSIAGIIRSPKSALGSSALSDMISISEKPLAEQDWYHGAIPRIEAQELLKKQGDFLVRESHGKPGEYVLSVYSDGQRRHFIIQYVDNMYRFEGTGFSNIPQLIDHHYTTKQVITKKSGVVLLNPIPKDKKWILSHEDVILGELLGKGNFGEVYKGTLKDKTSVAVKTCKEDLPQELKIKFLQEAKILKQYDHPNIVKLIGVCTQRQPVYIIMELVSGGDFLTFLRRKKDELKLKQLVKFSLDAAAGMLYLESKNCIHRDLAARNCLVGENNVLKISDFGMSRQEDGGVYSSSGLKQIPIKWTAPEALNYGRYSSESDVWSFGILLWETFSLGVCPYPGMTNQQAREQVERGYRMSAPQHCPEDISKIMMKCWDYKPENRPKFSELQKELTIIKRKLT
Non-receptor tyrosine-protein kinase TYK2 (Homo sapiens), sequence (P29597 whole entry): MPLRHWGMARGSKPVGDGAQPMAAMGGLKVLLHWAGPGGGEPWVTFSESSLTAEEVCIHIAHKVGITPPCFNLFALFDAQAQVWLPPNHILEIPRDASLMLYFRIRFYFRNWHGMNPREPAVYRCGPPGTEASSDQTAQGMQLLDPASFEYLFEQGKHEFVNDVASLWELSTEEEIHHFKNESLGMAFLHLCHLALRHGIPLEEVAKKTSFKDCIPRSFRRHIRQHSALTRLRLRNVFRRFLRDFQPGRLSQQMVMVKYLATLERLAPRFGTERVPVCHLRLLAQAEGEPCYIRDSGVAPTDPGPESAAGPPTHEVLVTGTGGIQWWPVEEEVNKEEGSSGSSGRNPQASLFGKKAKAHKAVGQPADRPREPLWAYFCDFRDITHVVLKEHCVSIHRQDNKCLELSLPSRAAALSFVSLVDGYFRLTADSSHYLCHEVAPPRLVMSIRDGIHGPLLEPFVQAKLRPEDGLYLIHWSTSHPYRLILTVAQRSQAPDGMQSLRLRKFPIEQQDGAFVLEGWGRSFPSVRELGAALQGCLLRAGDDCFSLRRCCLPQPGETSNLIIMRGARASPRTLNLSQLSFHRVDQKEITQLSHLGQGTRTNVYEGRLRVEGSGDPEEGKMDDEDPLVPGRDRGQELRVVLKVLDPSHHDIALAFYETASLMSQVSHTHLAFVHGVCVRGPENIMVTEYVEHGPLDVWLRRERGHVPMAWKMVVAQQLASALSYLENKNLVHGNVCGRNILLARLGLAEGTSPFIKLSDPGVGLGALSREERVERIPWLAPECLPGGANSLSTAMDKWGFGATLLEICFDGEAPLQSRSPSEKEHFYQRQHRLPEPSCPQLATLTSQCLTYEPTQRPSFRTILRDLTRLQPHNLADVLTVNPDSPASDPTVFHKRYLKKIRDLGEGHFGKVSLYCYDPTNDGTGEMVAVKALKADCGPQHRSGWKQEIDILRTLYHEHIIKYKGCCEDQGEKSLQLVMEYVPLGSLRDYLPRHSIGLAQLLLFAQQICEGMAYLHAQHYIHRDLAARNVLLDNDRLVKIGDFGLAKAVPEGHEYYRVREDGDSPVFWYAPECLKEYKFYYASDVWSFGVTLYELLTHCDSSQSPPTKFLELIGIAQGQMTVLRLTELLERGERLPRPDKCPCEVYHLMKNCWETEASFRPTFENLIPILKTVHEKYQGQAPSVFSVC
Tyrosine-protein kinase Fes/Fps (Homo sapiens), sequence (P07332 whole entry): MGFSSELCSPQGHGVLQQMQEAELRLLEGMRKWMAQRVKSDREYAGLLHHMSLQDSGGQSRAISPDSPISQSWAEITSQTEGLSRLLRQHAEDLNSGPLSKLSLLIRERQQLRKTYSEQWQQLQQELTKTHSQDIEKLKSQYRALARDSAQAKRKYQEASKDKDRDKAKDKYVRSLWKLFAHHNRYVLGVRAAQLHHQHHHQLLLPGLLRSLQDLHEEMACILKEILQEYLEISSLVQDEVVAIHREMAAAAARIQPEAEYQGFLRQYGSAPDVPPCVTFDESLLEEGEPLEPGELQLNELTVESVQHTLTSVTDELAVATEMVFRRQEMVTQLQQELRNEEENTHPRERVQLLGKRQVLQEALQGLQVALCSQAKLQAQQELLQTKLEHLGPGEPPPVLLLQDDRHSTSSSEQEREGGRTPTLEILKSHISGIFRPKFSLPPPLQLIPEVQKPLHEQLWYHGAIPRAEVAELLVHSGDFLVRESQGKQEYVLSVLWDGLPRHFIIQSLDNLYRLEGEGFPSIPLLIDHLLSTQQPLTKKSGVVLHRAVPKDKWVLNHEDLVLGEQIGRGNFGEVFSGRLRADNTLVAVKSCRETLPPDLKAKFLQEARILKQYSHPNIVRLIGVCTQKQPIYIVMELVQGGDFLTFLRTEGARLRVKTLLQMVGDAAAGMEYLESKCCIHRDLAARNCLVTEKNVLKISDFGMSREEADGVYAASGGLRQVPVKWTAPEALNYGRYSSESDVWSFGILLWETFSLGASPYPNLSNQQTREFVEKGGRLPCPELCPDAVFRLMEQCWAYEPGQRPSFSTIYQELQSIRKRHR

On to `NS(=O)(=O)c1ccc(NC=C2C(=O)Nc3ccc4ncsc4c32)cc1`, for which the inhibition (as a rule, the relative decrease from the control value, in per cent) came to 27.7% in [1]; 12.3% in test [2]; 17.1% in test [3]; 13.4% in test [4]; 41.9% in [5]; 31.5% in test [6]. For the same molecule, the inhibition was 63.8% in test [7]; 65% in test [8]; -2.6% in test [9]; 11.5% in [10]; 6.25% in test [11]; 36.2% in test [12]. Also, the inhibition in test [13] came out at 19.3%; in test [14], 67.6%; in test [15] it was 47.7%; in test [16], 85.4%; in [17], 59.9%; in test [18], 63.6%. The inhibition in test [19] came out at 8.88%.
As to `NS(=O)(=O)c1cccc(-c2cc3ccncc3cc2OCc2ccccc2)c1`, the inhibition in test [1] was 4.16%; in [2] it was 4.25%; in test [3], 7.11%; in [4], 8.63%; in test [5], 10.7%; in test [6], 9.37%. The inhibition in test [7] was determined as 15.6%; in test [20] it was 8.37%; in test [8], 13%; in [9], 0.02%; in test [10] it was 3.21%; in [11], 1.58%. For the same molecule, the inhibition turned out to be 7.39% in [12]; 1.89% in [13]; 3.8% in test [14]; 4.34% in [15]; 2.96% in [16]; 1.09% in test [17]. The inhibition in [18] is -5.35%; in [19], 2.68%.
Regarding `Cc1cc(-c2ccccn2)cc(C)c1/C=C/c1cncc(-c2nn[nH]n2)c1`, the inhibition in test [1] worked out at 2.12%; in test [2], 3.53%; in test [3], 5.62%; in test [4] it was 1.35%; in test [6] it was 4.22%; in test [7], 7.33%. Further, the inhibition in [20] is 5.34%; in test [8], 4.82%; in test [9], 2.42%; in test [10], -0.54%; in test [11], 2.37%; in [12], 18.2%. For the same molecule, the inhibition was -0.29% in [13]; 1.74% in test [14]; 5.83% in [15]; 3.4% in test [16]; -7.99% in test [17]; -2.42% in test [18]. Besides, the inhibition in [19] was found to be 0.01%.
As for `COc1ccc(-c2nn3ncccc3c2-c2ccnc(Nc3cccc(C(F)(F)F)c3)n2)cc1`, the inhibition in test [1] is 1.69%; in test [2] it was 3.15%; in [3] it was 2.54%; in test [4], 1.38%; in [5] it was -1.86%; in test [6] it was 2.73%. Also, the inhibition in [7] was 0.17%; in test [20], 2.6%; in [8], 4.58%; in [9], 1.02%; in [10] it was 0.55%; in [11] it was 10.2%. In addition, the inhibition in test [12] was 42.1%; in [13], 4.29%; in [14], 10.2%; in test [15] it was 1.01%; in test [16], 1.12%; in [17], -4.47%. The inhibition in test [18] was -0.27%; in [19], 1.68%.
Regarding `NS(=O)(=O)c1ccc(Nc2cc(-c3cccc(O)c3)n[nH]2)cc1`, the inhibition in test [1] was 7.21%; in test [2] it was 3.6%; in test [3], 4.45%; in [4], 7.55%; in test [5], 14.2%; in test [6], 8.82%. In addition, the inhibition is 15.9% in test [7]; 9.15% in test [20]; 13.4% in test [8]; -0.72% in [9]; 4.03% in test [10]; 2.88% in test [11]. Also, the inhibition in [12] came to 6.79%; in test [13], 2.51%; in test [14] it was 11.9%; in [15], 5.64%; in [16] it was 23.2%; in test [17], 3.16%. For the same molecule, the inhibition is -3.05% in test [18] and 3.41% in test [19].
For the molecule `COc1cc2ncn(-c3cc(OCc4ccccc4S(C)(=O)=O)c(C#N)s3)c2cc1OC`, the inhibition stood at 10.3% in [1]; 2.71% in test [2]; 3.13% in [3]; 12.1% in test [4]; 19.3% in test [5]; 8.86% in test [6]. Moreover, the inhibition in [7] was 31.6%; in [20], 9.71%; in test [8], 24.1%; in test [9], 2%; in [10], 1.47%; in [11], 15.2%. In addition, the inhibition in [12] came to 59.6%; in test [13], 3.31%; in [14], 15.7%; in [15] it was 3.03%; in test [16], 11.6%; in test [17], 5.25%. In addition, the inhibition is 1.09% in test [18] and 4.94% in test [19].
